The list is not random: actives were taken first. Their share in the collection is about 1.7%.
HEK293 tox: cytotoxicity counter-screen for GLP-1 receptor inverse agonists | actives 0.13% (n = 410,000) | HEK293 cAMP-luciferase reporter cells, luminescence, 24 h | Potency, µM (series often up to 38.3 µM), for the others: at the highest dose activity change, negative = inhibition, hits mostly inhibitors | AID 624418;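 also: loss of luciferase light is scored as toxicity; % is scaled to controls: 0 for no effect and ±100 for the full control effect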
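1536-well qHTS counterscreen of the MLSMR; 200 cells/uL, 12 h pre-incubation, 23 nL cpd, 24 h at 37 deg C 5% CO2, luciferase detection reagent, 12 min RT, luminescence. Inhibition = undesired.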
PTHR1 agonist: agonists of human PTHR1 parathyroid hormone receptor. actives 0.075% (n = 410,000). HEK293 GP2 PTHR1 cells, GloSensor cAMP luminescence, 1 h. Q03431. Potency, µM (highest dose often 115 µM), without a hit: at the top dose activation, most hits filed as activators; also: nearly all actives have a fitted effect of over 55% in size
Target sequence (Q03431 whole entry, looked up): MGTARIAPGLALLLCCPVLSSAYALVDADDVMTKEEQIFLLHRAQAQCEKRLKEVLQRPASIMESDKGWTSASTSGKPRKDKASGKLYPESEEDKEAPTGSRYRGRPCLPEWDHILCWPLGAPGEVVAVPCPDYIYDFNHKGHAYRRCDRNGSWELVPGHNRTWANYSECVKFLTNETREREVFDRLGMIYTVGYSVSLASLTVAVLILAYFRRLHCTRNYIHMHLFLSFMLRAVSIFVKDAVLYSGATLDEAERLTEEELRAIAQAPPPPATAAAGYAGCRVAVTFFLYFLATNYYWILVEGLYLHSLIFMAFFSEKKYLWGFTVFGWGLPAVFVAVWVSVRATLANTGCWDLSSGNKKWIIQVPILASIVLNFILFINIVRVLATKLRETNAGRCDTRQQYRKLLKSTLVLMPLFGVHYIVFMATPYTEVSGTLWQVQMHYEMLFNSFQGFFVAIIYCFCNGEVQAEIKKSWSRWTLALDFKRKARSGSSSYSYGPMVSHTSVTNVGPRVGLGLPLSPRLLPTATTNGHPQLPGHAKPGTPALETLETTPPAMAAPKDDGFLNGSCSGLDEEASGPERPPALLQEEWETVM
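HEK-293-derived GP2 cells expressing PTHR1 and a GloSensor cAMP reporter, 3,000/well, plated overnight, given luciferin plus IBMX (each 0.5 mM as added) for 1 h at 37 °C, then compound for 1 h at 37 °C. Luminescence was read after 15 min at room temperature.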
GLP-1R inv ag: GLP-1 receptor (human) inverse agonism. P43220. HEK293 GLP-1R CRE-luciferase, luminescence, 24 h; GLP-1R form is constitutively active. Potency, µM (titrated, usually from 38.3 µM), without a hit: at the top dose activity change, negative = inhibition, usual class: inhibitors. actives 1.6% (n = 410,000). AID 624417; also: % is scaled to controls: 0 for no effect and ±100 for the full control effect; nearly all actives have a fitted effect of over 55% in size
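GLP-1R inverse agonism mode: basal reporter luminescence in engineered HEK293 cells measured after one day of compound exposure at 37 deg C, with a 12 min room-temperature detection step.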
GLP-1R agonist: agonists of human GLP-1 receptor | HEK293 GLP-1R CRE-luciferase, luminescence, 4-6 h; cells express a hypersensitive GLP-1R form | actives 0.007% (n = 380,000) | Potency, µM (titrated, usually from 45.6 µM), inactives show top-dose activation, actives largely listed as activators; also: % of control where 0% means no effect
Active calls of the source: *; [ ] = dose if it differs, or a comment. Calls follow the shape of the dose curve; as a rule, active = well fitted curve in the direction sought with a large enough effect; inconclusive = small, poorly fitted or top-dose-only effect, or another doubt; inactive = no such curve, though single readings can be large; an effect the other way counts as inactive or inconclusive. Potency is read from the fitted curve at half-maximal effect.

Screening O=C(CSCC(=O)N1CCCCC1)Nc1nc(-c2ccccc2)c(-c2ccccc2)s1 returned HEK293 tox -5%, PTHR1 agonist -46%, GLP-1R inv ag 5.6µM* and GLP-1R agonist -3%.
CC1CC2(CC(CN(C3CCCCC3)C3CCCCC3)OC2=O)C(=O)O1 (configuration not stated) was read as HEK293 tox 3%, PTHR1 agonist -15%, GLP-1R inv ag 21% and GLP-1R agonist -4%.
For COc1cccc(C2NC(=S)NC3=C2CCc2ccccc23)c1 (configuration not stated) the results were HEK293 tox 4µM*, PTHR1 agonist -2%, GLP-1R inv ag inconclusive and GLP-1R agonist -13%.
For CCN(CC)S(=O)(=O)c1ccc2oc(SCc3ccc(F)cc3)nc2c1 the results were HEK293 tox -1%, PTHR1 agonist -22%[57.5 µM], GLP-1R inv ag 11µM* and GLP-1R agonist 7%.
For COc1cc(CNCCN2CCOCC2)ccc1OCc1cccc(Cl)c1 the results were HEK293 tox -13%, PTHR1 agonist -7%[57.5 µM], GLP-1R inv ag inconclusive and GLP-1R agonist 17%.
For Cc1nn(C(C)C(=O)NCc2ccc(OC(C)C)cc2)c(=O)c2c1sc1ccccc12 (configuration not stated) the results were HEK293 tox 17%, PTHR1 agonist inconclusive and GLP-1R inv ag -19%.
`CC(C)C(c1nnnn1Cc1ccccc1)N1CCN(Cc2ccc3c(c2)OCO3)CC1` (configuration not stated) gave HEK293 tox 23%, PTHR1 agonist -11%, GLP-1R inv ag 8.9µM* and GLP-1R agonist 5%.
Screening COc1ccc(Cl)cc1NC(=O)CN(C)C(=O)c1cc2c(s1)CCCC2 returned HEK293 tox inconclusive, PTHR1 agonist -28%, GLP-1R inv ag 5µM* and GLP-1R agonist 3%.
CN(C)c1ccc(-c2nc3ccccc3c(=O)[nH]2)cc1 was read as HEK293 tox 8%, PTHR1 agonist -25%, GLP-1R inv ag 8.9µM* and GLP-1R agonist -9%.
For Cc1ccc(OCC(=O)N2N=C(C(F)(F)F)CC2(O)C(C)(C)C)cc1C (configuration not stated) the results were HEK293 tox -28%, PTHR1 agonist -15%[57.5 µM], GLP-1R inv ag -57% and GLP-1R agonist -2%.
Screening CCc1ccccc1OCC(=O)Nc1cccc(S(=O)(=O)N2CCCC2)c1 returned HEK293 tox 2%, PTHR1 agonist -28%, GLP-1R inv ag 11µM* and GLP-1R agonist 8%.
For COc1ccc(S(=O)(=O)N(C)C)cc1NCC(=O)Nc1cccc2ccccc12 the results were HEK293 tox -13%, PTHR1 agonist -15%, GLP-1R inv ag -18% and GLP-1R agonist 7%.
For CC(OC(=O)c1ccc(Cl)nc1)C(=O)NCc1ccc2c(c1)OCO2 (configuration not stated) the results were HEK293 tox -1%, PTHR1 agonist 23%, GLP-1R inv ag 14% and GLP-1R agonist 0%.
Screening Cc1cc(C(=O)N2CCC(C)(C(=O)NS(=O)(=O)C3CC3)C2)n(C(C)(C)C)n1 (configuration not stated) returned HEK293 tox 0%, PTHR1 agonist -20%, GLP-1R inv ag 12% and GLP-1R agonist -6%.
CN1N=C2c3ccccc3CCCC2C1c1ccc(F)cc1 (configuration not stated) was read as HEK293 tox -26%, PTHR1 agonist inconclusive, GLP-1R inv ag 7.1µM* and GLP-1R agonist 8%.
For O=C(N/N=C/c1c(Cl)cccc1Cl)c1n[nH]c2c1CCCC2 the results were HEK293 tox -23%, PTHR1 agonist -25%, GLP-1R inv ag inconclusive and GLP-1R agonist -3%.
CCCCN1C(C(=O)c2ccccc2)=C(OC(=O)CC)c2ccccc2S1(=O)=O was read as HEK293 tox -30%, PTHR1 agonist -93% and GLP-1R inv ag inconclusive.
For COc1ccc(S(=O)(=O)N2CCCCC2)cc1NCC(=O)Nc1ccc(C)cc1 the results were HEK293 tox -18%, PTHR1 agonist -18%, GLP-1R inv ag 8.9µM* and GLP-1R agonist 20%.
For CCOc1ccc(NC(=O)c2nn(C)c3c2CS(=O)(=O)c2ccccc2-3)cc1 the results were HEK293 tox -9%, PTHR1 agonist inactive and GLP-1R inv ag 11%.
`CC(Sc1ncn[nH]1)C(=O)c1c(N)n(C)c(=O)n(C)c1=O` (configuration not stated) gave HEK293 tox 6%, PTHR1 agonist -9%, GLP-1R inv ag 20% and GLP-1R agonist 0%.
`O=C(NCc1ccc(F)cc1)c1cc2c(s1)CS(=O)(=O)C2` gave HEK293 tox -2%, PTHR1 agonist inactive, GLP-1R inv ag 13% and GLP-1R agonist -2%.
`CCOc1ccc(-c2ccc(SC)nn2)cc1` gave HEK293 tox -2%, PTHR1 agonist -34%, GLP-1R inv ag 2.2µM* and GLP-1R agonist -2%.
CCN1/C(=C/c2ccc3ccccc3[n+]2CC)C=Cc2ccccc21 was read as HEK293 tox 4.5µM*, PTHR1 agonist -24%[57.5 µM], GLP-1R inv ag inconclusive and GLP-1R agonist -35%.
For COc1cccc2c1C1COC3C4CC(C(=O)O)C(C(C2)N13)N4C (configuration not stated) the results were HEK293 tox inconclusive, PTHR1 agonist inactive, GLP-1R inv ag 4µM* and GLP-1R agonist -6%.
For Cc1cccc(-c2cccc(NC(=O)C3CCCN(C(=O)c4cccnc4)C3)c2)c1 (configuration not stated) the results were HEK293 tox -15%, PTHR1 agonist inactive, GLP-1R inv ag inconclusive and GLP-1R agonist 9%.
For CC1=CC(C)(C)n2c(O)c(N=NC(N)=S)c3c(C)ccc1c32 the results were HEK293 tox 7%[1.53 µM], PTHR1 agonist -34%, GLP-1R inv ag -6% and GLP-1R agonist 0%.
Screening CCOC(=O)c1nc(C)nc(Sc2n[nH]c(-c3ccc(C(C)(C)C)cc3)n2)c1C returned HEK293 tox -14%, PTHR1 agonist inactive, GLP-1R inv ag 10µM* and GLP-1R agonist -7%.
Oc1c(Cl)cc(CN2CCOCC2)c2cccnc12 was read as HEK293 tox inconclusive, PTHR1 agonist -1%, GLP-1R inv ag inconclusive and GLP-1R agonist -3%.
For O=C(CSc1nccn1C1CCCC1)Nc1ccccc1 the results were HEK293 tox 1%, PTHR1 agonist 15% and GLP-1R inv ag 18%.
For CCn1c(SCC(=O)N2CCN(c3ccccc3)CC2)nnc1-c1c[nH]c2ccccc12 the results were HEK293 tox 2%, PTHR1 agonist -13%, GLP-1R inv ag 4µM* and GLP-1R agonist -1%.
For CCOC(=O)c1c(NC(=O)COc2ccc(OC)cc2)sc(C(=O)N(CC)CC)c1C the results were HEK293 tox -17%, PTHR1 agonist -41% and GLP-1R inv ag 7.9µM*.

Assay outcomes: PubChem BioAssay, National Center for Advancing Translational Sciences (NCATS)
